Article PMC10163288
Not all results are given here. No count for the full screen is at hand.

B1: il2ra_site2_2erj_normal_mot_HHH_b1_04373_af2_000000118_0001_18_33_H_._HHH_b2_00961_af2_0001_0000900028_0000001_1 (protein)
chain: SSSSSDEEEVERRVRELLEEAEKVDLEEAYKLAVEALHLAAENRDPELLRLILEWVEKHSSSSSS
B2: il2ra_site2_3nfp_sap_15_mot_HHH_b1_02990_000000128_0001_41_58_H_._HHH_b1_03794_0001_0000400021_0000001_0_0001 (protein)
chain: SEAEEIIKLIAELLGTPPERVRERVEDAAEIVNRPPEEAAAYLLAQVALELGDPELEKEAKRLSR
B3: il2ra_site2_2erj_sap_28_mot_HHH_b1_08185_000000106_0001_41_55_H_._HHH_b2_03845_af2_0001_0001200037_0000001_0_0001 (protein)
chain: SSSSDEEEERLEELVERAERLLKEGNPEEAWEVLREAATLAWELGDEEIWSRLSKLTAEVASSSS
B4: il2ra_site1_1z92_normal_mot_54e474eed2d0515e81978198f0f96ec2_0001_000000202_0001_15_30_H_._8eb524b276bbb897fd8f0cca34c37a2d_0001_af2_0001_0000300018_0000001_0_a … (protein)
chain: DVEEEIEEALKELGVPPEEIKVVKRDFRLAREAGIPPEQVLRALINAARASGDEELTEALELVLK
B5: il2ra_site1_3nfp_normal_mot_e80b558ee5422d85aa46efdc370d0602_0001_af2_000000114_0001_54_65_H_._HEEHE_2247_0002_0000400019_0000001_0_af2pred_0001_af2pred (protein)
chain: DRQEILQEDAELISKVAGVTSVHVEVENGHVTVTVEADNRRARALLRILREAAKIAGLEVEITIE
B6: il2ra_site2_2erj_normal_mot_HHH_b1_02757_000000121_0001_41_57_H_._HHH_b1_02256_0001_0000700046_0000001_0_af2pred_0001_af2pred (protein)
chain: SSSSSSSVEEEVKELLEQAKHIPDIREALKVLEEADRLALENDNEELLELITRVLRELSSSSSSS
B7: il2ra_site2_2erj_normal_mot_HHH_b2_04744_000000294_0001_42_58_H_._HHH_b1_07967_af2_0001_0000500022_0000001_0 (protein)
chain: SSSSDEEERLEELLKELEELSRKRDFHRFAEVFSEILELVEENNDEEAALIAFRIMREHFGSSSS
B8: il2ra_site1_2b5i_normal_mot_f5ff40796168375b462bec8614a1db4a_0001_1_000000138_0001_53_65_H_._HHH_b2_01775_0001_0000500027_0000001_0_af2pred_dldesign_0_af2pred (protein)
chain: SSSSSSEKRELIQALIDEAKKEEDKRLAKRLLLLALRLARKHNDEELIAEIEALLKELESSSSSS
B9: il2ra_site2_2erj_sap_16_mot_HHH_b2_07792_af2_000000252_0001_18_34_H_._HHH_b1_07975_af2_0001_0000200006_0000001_0_0001 (protein)
chain: SSSSSDTEEEVEELLEQAKRITDLREVYRLAVEALHLAARVQDPELQRLVAEVVEELSRSSSSSS
B10: il2ra_site2_2erj_sap_19_mot_HHH_b2_01275_af2_000000073_0001_23_39_H_._HHH_b1_01063_af2_0001_0000200019_0000001_0_0001 (protein)
chain: SSSSDKLRELYELAVEVLRAVARGDEEEAERLLEEAKELAEELDSPNAREALENNKRLLKSSSSS
B11: il2ra_site2_2erj_sap_14_mot_HHH_b2_01204_af2_000000056_0001_19_34_H_._HHH_b2_03878_0001_0000200011_0000001_0_0001 (protein)
chain: SSSSDWLHELYELASEITRLLAEGDPEEARRLLEELEELAEENDSPNAEEIVERLEKKIESSSSS
B12: il2ra_site1_2b5i_sap_14_mot_HHH_b2_01684_af2_000000128_0001_1_17_H_._HHH_b1_05605_0001_0000200010_0000001_0_0001_af2pred_dldesign_0_af2pred (protein)
chain: SSSSSSSSDRRALLEEANKAFQAGDVEALEALLERAEAAGWEKVARTIRKAIEALLESSSSSSSS
B13: il2ra_site1_2b5i_sap_9_mot_HHH_b2_02740_000000236_0001_1_21_H_._HHH_b1_02398_0001_0000300016_0000001_0_0001 (protein)
chain: SSSSDDELFHEIDELFREASRLFLNGNPEEAEKVLEKAIRLAEEGGDESTAEDLRRFLELLSSSS
B14: il2ra_site2_3nfp_sap_25_mot_HHH_b2_06150_000000217_0001_39_53_H_._HHH_b2_05014_af2_0001_0000300011_0000001_0_0001 (protein)
chain: DEVSEVIWRLREEGDPELAFLLFAVRADVLYKHDPELEEELEKLIELAERDPEKAKELAEELLRR
B15: il2ra_site2_2erj_normal_mot_HHH_b2_01353_af2_000000049_0001_23_39_H_._HHH_b1_04436_af2_0001_0000200013_0000001_0 (protein)
chain: SSSSDEIEELLEKAKELLEKGNPEEAEEVLRRASVAAFENRDHEAFAEIAELLRIVAELEASSSS
B16: il2ra_site1_1z92_sap_28_mot_HHH_b1_00661_af2_000000033_0001_38_50_H_._HHH_b2_00267_af2_0001_0000300009_0000001_0_0001_af2pred_0001_af2pred_1 (protein)
chain: PEELAEQAEELLKNGNPEEAEKVLRELAKELGNEEVFERDLEHAERNLGNPEQALLSLIKALSFV
B17: il2ra_site1_1z92_sap_12_mot_HHH_b2_04974_000000012_0001_1_17_H_._HHH_b1_06150_af2_0001_0000300041_0000001_0_0001_af2pred_dldesign_0_af2pred (protein)
chain: SSSSSSPYQRARDLILEINKARQAGDTEKFDELLAELEKLAKELESNTLLRFIEHARKELSSSSS
B18: il2ra_site2_2erj_normal_mot_HHH_b2_06912_000000039_0001_38_52_H_._HHH_b2_01292_0001_0000100004_0000001_0 (protein)
chain: SSSSSDKEESEKLAEEAHELILRNPERVEEIVEEFRRELEELNDPIAVRYLELVRRDVNSSSSSS
B19: il2ra_site2_3nfp_sap_24_mot_HHH_b1_03818_000000217_0001_1_20_H_._HHH_b1_04518_af2_0001_0000400014_0000001_0_0001 (protein)
chain: SEKDLIEMSLEMIKAHALLHGNEEVQEIVEELERLLEEAKRKNDEELREEVAERAAELIERVLES
B20: il2ra_site2_2erj_normal_mot_HHH_b2_00494_000000216_0001_41_54_H_._HHH_b1_07802_af2_0001_0000300011_0000001_0 (protein)
chain: SSSSNEELRRLYELADEALRLITEGNPEEAEKVLEEARELAERLNSENAREVVEFLEELLESSSS
B21: il2ra_site2_2erj_sap_21_mot_HHH_b2_00938_af2_000000099_0001_43_55_H_._HHH_b1_03152_af2_0001_0000100003_0000001_0_0001 (protein)
chain: SSSSLHEAFEIAVEAAAKISRLHREGNDEEAKRVFEEARERLEELGTENAREHLEHLFKALSSSS
B22: il2ra_site2_3nfp_normal_mot_HHH_b1_00660_af2_000000090_0001_40_57_H_._HHH_b1_02730_0001_0001000022_0000001_0 (protein)
chain: SSSSSDEEVRELLEQLRELIEKNDEEEFERLSREITNLAYELNNFELFALVQELRARFISSSSSS
B23: il2ra_site2_3nfp_normal_mot_HHH_b2_04451_000000238_0001_21_37_H_._HHH_b2_04195_af2_0001_0000200011_0000001_0 (protein)
chain: SSSSSEEEEVRELLEQARELLERGDPYEALELLAEASEIAAKLNNEELARLILELFEKVQKSSSS
B24: il2ra_site2_3nfp_normal_mot_HHH_b2_08209_000000146_0001_1_18_H_._HHH_b1_00160_0001_0000200018_0000001_0 (protein)
chain: SSSSSTEEERERVEELLEEAKEITDPEERKELLAEATQIAYEANDFELFALVADVVFELLSSSSS
B25: il2ra_site2_3nfp_sap_19_mot_HHH_b1_06699_000000048_0001_23_40_H_._ems_3hC_59_0001_0000100006_0000001_0_0001_af2pred_0001_af2pred (protein)
chain: SSSSSDAAEEAEELAEEARHVEDPEERERILRKAAELAYRARDHEVFAEIHLVIEELERSSSSSS
B26: il2ra_site1_3nfp_normal_mot_HHH_b2_08102_af2_000000255_0001_38_50_H_._HHH_b2_05157_0001_0000400017_0000001_0_af2pred_0001_af2pred (protein)
chain: SSSSDHLAREYTEWAKRRIRELLERGDEEAARRLLEKAKRSLEIAGDEEAVEELEKLYEELSSSS
B27: il2ra_site1_2b5i_normal_mot_HHH_b2_01040_af2_000000143_0001_42_56_H_._HHH_b1_04969_af2_0002_0000100009_0000001_0 (protein)
chain: SSSSSDEAEEAAREALELLRELLRVDEEEIKELLEEAHEKLEKLNDEALLKRVERLLRLLSSSSS
B28: il2ra_site1_3nfp_sap_13_mot_HHH_b1_04931_000000291_0001_38_56_H_._HHH_b2_07276_0001_0000200010_0000001_0_0001 (protein)
chain: SSSSSDYEELERLFREIFELAKKGDHEEARRLIEELEELAHEANNEFMEQAVKQLKKTVNSSSSS
B29: il2ra_site2_3nfp_normal_mot_HHH_b2_00232_000000252_0001_23_39_H_._HHH_b2_01857_0001_0000200024_0000001_0_1_af2pred_0001_af2pred (protein)
chain: SSSSSDEEEEKVEELLEEAEHIEDEEELEDILALAFLIAFEAEDPELLRLVREVSAELLQSSSSS
B30: il2ra_site2_2erj_sap_21_mot_39ed66e5fba071e4f274ea7f2cf018e6_0001_000000286_0001_17_31_H_._HHH_b1_00857_0001_0000200006_0000001_0_0001_af2pred_0001_af2pred (protein)
chain: SSSSEEREKAKELAARALQLRERGNPEEAEELLREAEEIAREGGDEELLQLIQAALRLIELSSSS
B31: il2ra_site1_3nfp_normal_mot_HHH_b1_02721_af2_000000134_0001_39_56_H_._HHH_b2_00677_af2_0001_0000100009_0000001_0 (protein)
chain: SSSSSDTEEAFQLDRELLEALRKGDEELIEELLRELEELAKELNDELAERLVEQFKELLKSSSSS
B32: il2ra_site2_2erj_sap_26_mot_HHH_b2_08005_af2_000000017_0001_39_52_H_._5f42aca8a0c299d7b7d7982f3e471efe_0001_0001_0000400050_0000001_0_0001 (protein)
chain: SSSSDLEEEVERIEKEAEELYKNGNPEEALRLLSELFDELYQLGDHELAARVIKLVAELARSSSS
B33: il2ra_site1_1z92_normal_mot_HHH_b1_04329_000000069_0001_1_19_H_._HHH_b2_03912_0001_0000100007_0000001_0_af2pred_0001_af2pred_1 (protein)
chain: SSSSIELIRFADEVVLRLAEEYKLSDEDAQYLAEVAIELIRRGYSEEEIEEILQEEAEKLSSSSS
B34: il2ra_site2_2erj_sap_19_mot_HHH_b2_00505_000000221_0001_1_17_H_._HHH_b1_08169_0001_0000200013_0000001_1_0001 (protein)
chain: SSSSSEWLHRSYKLANELMHLLARGDEEEFERLVEEIEKFAEERDNKVLKEIVESLHRLFNSSSS
B35: il2ra_site1_2b5i_normal_mot_HHH_b2_04910_000000118_0001_1_19_H_._HHH_b1_07294_af2_0001_0000100005_0000001_0_af2pred_dldesign_0_af2pred (protein)
chain: SSSSSSKEALELFLKANEAYQAGNYEEAKKLLEEALEKAKAAGMTALVKMIESALESLSSSSSSS
B36: il2ra_site1_3nfp_sap_20_mot_HHH_b2_00213_000000088_0001_1_18_H_._HEEHE_0331_af2_0001_0000400039_0000001_0_0001_af2pred_dldesign_0_af2pred (protein)
chain: SSSSSLRKELERLLKKAYETGKKNDKEKLKKLLEEALKLAKENKAKLSVKFLERALKQLKSSSSS
B37: il2ra_site1_1z92_normal_mot_HHH_b1_04604_af2_000000029_0001_42_56_H_._HHH_b2_07020_af2_0001_0000300012_0000001_0 (protein)
chain: SSSSSSDVIELALRLARALRRGDEEEVQELLEELKRYAEERDNRAAREIAERIEKHLGSSSSSSS

Molecular target: il2ra, P01589
Sequence (P01589 whole entry): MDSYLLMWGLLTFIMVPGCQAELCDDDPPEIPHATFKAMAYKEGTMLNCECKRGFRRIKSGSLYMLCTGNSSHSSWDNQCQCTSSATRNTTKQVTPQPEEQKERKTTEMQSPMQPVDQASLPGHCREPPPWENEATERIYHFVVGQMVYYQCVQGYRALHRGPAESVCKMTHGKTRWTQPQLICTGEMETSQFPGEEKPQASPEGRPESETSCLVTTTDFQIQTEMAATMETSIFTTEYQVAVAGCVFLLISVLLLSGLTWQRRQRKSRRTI
Assay: yeast display titration

Apparent Kd, inactive:
B1 no binding seen
B2 no binding seen
B3 no binding seen
B4 no binding seen
B5 no binding seen
B6 no binding seen
B7 no binding seen
B8 no binding seen
B9 no binding seen
B10 no binding seen
B11 no binding seen
B12 no binding seen
B13 no binding seen
B14 no binding seen
B15 no binding seen
B16 no binding seen
B17 no binding seen
B18 no binding seen
B19 no binding seen
B20 no binding seen
B21 no binding seen
B22 no binding seen
B23 no binding seen
B24 no binding seen
B25 no binding seen
B26 no binding seen
B27 no binding seen
B28 no binding seen
B29 no binding seen
B30 no binding seen
B31 > 802 nM
B32 no binding seen
B33 no binding seen
B34 no binding seen
B35 no binding seen
B36 > 1470 nM
B37 no binding seen
